These results are taken from PubChem BioAssay.

Experiment [1] concerns Human papillomavirus type 1a protein E7 (residues 44-93). The experiment is described as follows: small molecules binding HPV E7 44-93 – biochemical, small-molecule microarray, residues 44-93, 635 nm fluorescence, primary screen (AID 1108).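 Note: E7 fragment applied at 1 µg/mL in TBST for 1 h at 4 C; score combines spot fluorescence with its signal to noise ratio.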 The following applies: fluorescence 635 nm, higher = more signal.
Experiment [2] in a line: hepatitis C replication reporter changes, two-sided – Huh7 cells, luciferase reporter, HCV replication inhibitor project, primary screen (AID 1109).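 Note: huh7 hepatoma cells harbouring a luciferase neomycin HCV replicon reporter; luciferase luminescence as measure of HCV replicon replication; test concentration not given here.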 The following applies: Huh7 HCV replicon luciferase reporter, 48 h; higher = more signal.
In experiment [3] the target is Left-right determination factor 2 (Homo sapiens) (UniProt O00292). The experiment is described as follows: small molecules binding LEFTY2 protein – biochemical, small-molecule microarray, 635 nm fluorescence scan, primary screen (AID 1110). Particulars: higher = more signal.
Experiment [4] addresses Calmodulin-1 (Homo sapiens) (UniProt P0DP23). The experiment is described as follows: small molecules binding calmodulin-1 with EGTA – biochemical, small-molecule microarray, Cy5-labelled CALM1, profiling panel (AID 1111).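 Note: labelled calmodulin applied in Tris saline Tween buffer holding calcium plus EGTA and DTT.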 Particulars: Cy5-CALM1 binding fluorescence, higher = more signal.
For experiment [5] the target is unchanged. The experiment is described as follows: small molecules binding Ca-loaded calmodulin-1 – biochemical, small-molecule microarray, Cy5-labelled CALM1, plus calcium, artefact control for SMM control-protein annotation, profiling panel (AID 1112).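 Note: score merges spot fluorescence with signal to noise from triplicate slides.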 The following applies: Cy5-CALM1 binding fluorescence, higher = more signal.
A short description of experiment [6]: probe aWnt5a binding to arrayed compounds – biochemical, biotinylated probe, 635/667 nm fluorescence, primary screen (AID 1113).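 Note: score merges 667 nm fluorescence intensity with signal-to-noise per printed feature.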 The following applies: small-molecule microarray, higher = more signal.
Experiment [7] can be described thus: probe aShh binding to arrayed compounds – biochemical, biotinylated probe, 635/667 nm fluorescence, primary screen (AID 1114).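 Note: probe is biotin-labelled aShh protein from a stem cell growth factor screen; measures binding of labelled protein to compounds printed on the slide; score merges feature fluorescence at 667 nm with signal-to-noise.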 Particulars: small-molecule microarray, higher = more signal.
A short description of experiment [8]: probe aNog binding to arrayed compounds – biochemical, biotinylated probe, 635/667 nm fluorescence, primary screen (AID 1115).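 Note: probe is biotinylated aNog protein used at 0.15 µg/mL for 1 h at 4 C; z-score combines 667 nm fluorescence of each spot with its signal to noise.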 Particulars: small-molecule microarray, higher = more signal.
Experiment [9] deals with Torsin-1A-interacting protein 1 (Homo sapiens) (UniProt Q5JTV8). The experiment is described as follows: compound microarray binding of lysate hLAP1 – cell lysate, small-molecule microarray, COS7 lysate, 635/667 nm fluorescence, primary screen (AID 1116). Particulars: 635 nm fluorescence, higher = more signal.
In experiment [10] the target is Alpha-bungarotoxin (Bungarus multicinctus) (UniProt P60615). The experiment is described as follows: compounds binding labelled alpha-BTX control protein – biochemical, small-molecule microarray, Alexa647 label, 635/667 nm fluorescence, artefact control for SMM control protein annotation, profiling panel (AID 1117). Particulars: alpha-BTX-A647 binding fluorescence, higher = more signal.

The next experiment has as its target Albumin (Bos taurus) (UniProt P02769). The experiment is described as follows: compounds binding labelled BSA control protein – biochemical, small-molecule microarray, Alexa647 label, 635/667 nm fluorescence, artefact control for SMM control protein annotation, profiling panel (AID 1118).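 Note: score merges 667 nm emission intensity and signal-to-noise per printed compound spot.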 The following applies: BSA-A647 binding, fluorescence 635 nm, higher = more signal.

Experiment [11] can be described thus: probe aXIP binding to arrayed compounds – biochemical, NeuroSMM set, 635/667 nm fluorescence, primary screen (AID 1119).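 Note: probe is the protein aXip251-270 applied at 1 µg/mL to compound-printed slides; binding of probe to printed compounds measured as 667 nm fluorescence plus signal to noise.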 The following applies: small-molecule microarray, higher = more signal, called active from +8 up or from −8 down.
The nature of experiment [12]: probe aNOTCH3 binding on compound microarray – biochemical, small-molecule microarray, 635/667 nm fluorescence, primary screen (AID 1120).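 Note: probe is a biotin-tagged antibody raised against NOTCH3 rather than NOTCH3 protein; score merges spot fluorescence near 667 nm with spot signal to noise.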 The following applies: higher = more signal.
The nature of experiment [13]: probe aNOTCH2 binding on compound microarray – biochemical, small-molecule microarray, 635/667 nm fluorescence, primary screen (AID 1121).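 Note: score merges feature fluorescence read at 667 nm with its signal to noise.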 Particulars: higher = more signal.
Experiment [14] deals with Carbonic anhydrase 2 (Homo sapiens) (UniProt P00918). The experiment is described as follows: compounds binding carbonic anhydrase 2 – biochemical, small-molecule microarray, Alexa647-labelled CAII, profiling panel (AID 1122). Particulars: CAII-A647 binding fluorescence, higher = more signal.
Experiment [15] is described as follows: COS7 lysate on small-molecule microarray, probe aHis, 635 nm (AID 1123).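 Note: z-score combines 667nm fluorescence intensity with signal-to-noise per printed compound spot.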 The following applies: COS7 cell lysate, fluorescence, higher = more signal.
The nature of experiment [16]: probe aLAP1 signal on lysate-treated microarray – cell lysate, small-molecule microarray, COS7 lysate, primary screen (AID 1124).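 Note: lysate comes from COS7 cells expressing LAP1 and is applied at 0.3 µg/mL; score merges spot fluorescence near 667 nm with signal-to-noise over triplicate slides.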 Particulars: probe aLAP1, fluorescence, higher = more signal.
A further experiment relates to Sam68 (KHDRBS1). The experiment is described as follows: compounds binding KHDRBS1 protein – biochemical, small-molecule microarray, 635 nm fluorescence, primary screen (AID 1125).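 Note: score merges 667 nm channel intensity with signal to noise over triplicate slides.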 The following applies: higher = more signal.
For experiment [17], the system named is Chordin-like protein 2 (CHRDL2). The experiment is described as follows: compounds binding chordin-like 2 – biochemical, small-molecule microarray, 635 nm fluorescence, primary screen (AID 1126).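 Note: printed compound slides probed with Chrdl2 protein at 4 µg/mL for 1 h at 4 C; score merges 667 nm emission intensity with signal to noise over three replicate slides.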 Particulars: fluorescence 635 nm, higher = more signal.
Experiment [18] has as its target Concanavalin-A (Canavalia ensiformis) (UniProt P02866). The experiment is described as follows: compounds binding concanavalin A lectin – biochemical, small-molecule microarray, Alexa647 label, 635 nm, artefact control for SMM control protein annotation, primary screen (AID 1127).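 Note: z combines 667 nm emission intensity with signal-to-noise across three replicate slides.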 The following applies: ConA-A647 binding fluorescence, higher = more signal.

Calls of active or inactive are those of the source.

Sequence of Left-right determination factor 2 (Homo sapiens) (O00292 whole entry, looked up): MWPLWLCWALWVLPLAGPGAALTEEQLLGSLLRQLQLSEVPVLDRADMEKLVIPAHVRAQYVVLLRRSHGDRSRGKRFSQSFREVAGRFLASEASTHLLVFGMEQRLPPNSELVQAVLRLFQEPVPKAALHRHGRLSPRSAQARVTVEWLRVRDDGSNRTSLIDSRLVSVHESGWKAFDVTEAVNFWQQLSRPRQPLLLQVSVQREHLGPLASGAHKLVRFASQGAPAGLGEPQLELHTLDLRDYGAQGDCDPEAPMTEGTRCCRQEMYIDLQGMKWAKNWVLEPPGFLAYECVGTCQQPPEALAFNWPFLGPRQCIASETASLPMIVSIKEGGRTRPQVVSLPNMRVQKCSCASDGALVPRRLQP
Sequence of Alpha-bungarotoxin (Bungarus multicinctus) (P60615 whole entry, looked up): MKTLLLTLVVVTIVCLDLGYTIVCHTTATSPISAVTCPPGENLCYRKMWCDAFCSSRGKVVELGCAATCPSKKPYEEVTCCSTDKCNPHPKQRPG
Sequence of Albumin (Bos taurus) (P02769 whole entry, looked up): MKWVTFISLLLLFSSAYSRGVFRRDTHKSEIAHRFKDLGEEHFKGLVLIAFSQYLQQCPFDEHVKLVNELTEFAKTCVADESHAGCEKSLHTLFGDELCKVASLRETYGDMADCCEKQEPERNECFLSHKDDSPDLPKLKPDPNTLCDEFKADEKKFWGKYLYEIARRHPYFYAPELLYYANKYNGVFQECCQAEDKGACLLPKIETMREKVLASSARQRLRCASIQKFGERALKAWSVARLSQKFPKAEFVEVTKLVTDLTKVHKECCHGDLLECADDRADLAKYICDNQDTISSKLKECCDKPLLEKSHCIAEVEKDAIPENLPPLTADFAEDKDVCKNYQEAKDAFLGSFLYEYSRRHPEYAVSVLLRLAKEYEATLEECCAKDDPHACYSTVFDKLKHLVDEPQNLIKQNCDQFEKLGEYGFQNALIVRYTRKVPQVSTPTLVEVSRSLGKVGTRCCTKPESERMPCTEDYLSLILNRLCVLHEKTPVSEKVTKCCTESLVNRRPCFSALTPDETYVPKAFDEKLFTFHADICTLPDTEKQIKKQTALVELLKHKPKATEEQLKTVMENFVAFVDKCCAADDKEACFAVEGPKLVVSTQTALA
Sequence of Concanavalin-A (Canavalia ensiformis) (P02866 whole entry, looked up): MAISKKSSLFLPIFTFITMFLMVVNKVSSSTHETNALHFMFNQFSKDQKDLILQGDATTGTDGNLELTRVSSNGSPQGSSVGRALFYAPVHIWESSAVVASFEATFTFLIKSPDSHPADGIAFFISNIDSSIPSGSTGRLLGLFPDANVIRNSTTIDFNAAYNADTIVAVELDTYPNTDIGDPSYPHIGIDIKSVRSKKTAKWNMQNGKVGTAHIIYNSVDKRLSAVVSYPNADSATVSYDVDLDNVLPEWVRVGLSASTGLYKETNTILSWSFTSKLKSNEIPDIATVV
Sequence of Torsin-1A-interacting protein 1 (Homo sapiens) (Q5JTV8 whole entry, looked up): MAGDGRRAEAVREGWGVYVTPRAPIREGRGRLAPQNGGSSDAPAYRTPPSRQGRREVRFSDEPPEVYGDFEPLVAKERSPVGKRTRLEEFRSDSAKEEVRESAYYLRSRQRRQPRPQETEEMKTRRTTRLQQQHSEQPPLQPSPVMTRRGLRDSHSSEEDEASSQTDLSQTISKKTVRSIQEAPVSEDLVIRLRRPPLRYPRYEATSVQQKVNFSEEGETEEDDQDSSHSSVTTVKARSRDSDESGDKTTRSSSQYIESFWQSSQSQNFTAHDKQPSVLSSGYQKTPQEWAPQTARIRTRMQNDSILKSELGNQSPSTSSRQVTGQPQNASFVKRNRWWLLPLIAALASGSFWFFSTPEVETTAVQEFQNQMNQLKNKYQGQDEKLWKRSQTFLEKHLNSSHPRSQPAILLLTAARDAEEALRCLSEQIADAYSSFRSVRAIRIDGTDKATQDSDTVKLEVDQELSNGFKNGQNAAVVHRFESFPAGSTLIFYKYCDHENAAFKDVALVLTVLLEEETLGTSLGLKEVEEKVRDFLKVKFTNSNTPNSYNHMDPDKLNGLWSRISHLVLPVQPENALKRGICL

As for `COc1ccc([Si](C)(C)[C@@H]2[C@@H](CCO)O[C@]3(C(=O)N(Cc4ccccc4)c4ccc(N5C(=O)COc6ccccc65)cc43)[C@H]2C)cc1`, the composite z-score was 1.23 in [1]; 0.0529 in experiment [3]; 0.953 in [4]; 0.838 in [5]; -0.129 in [6]; -0.0626 in experiment [7]. Moreover, the composite z-score in experiment [8] is -0.194; in [9] it was 0.462; in experiment [10], 0.31; with Albumin (Bos taurus), 0.187; in [12] it was -0.0077; in experiment [13], -0.0731. Also, the composite z-score in experiment [14] is 0.426; in [15], 0.841; in experiment [16] it was 0.719; in the experiment with Sam68 (KHDRBS1) it was 0.929; in experiment [17] it was -0.237; in experiment [18], 0.822. For the same compound, the z-score in experiment [2] was -4.11. Further, in experiment [11], the composite Z-score was 0.685 (inactive).

In the case of `CC(C)c1ccc(NN2C(C(O)c3cccs3)C=CC3C(=O)N(c4ccccc4)C(=O)C32)cc1` (stereo not given), the composite z-score in experiment [1] is 1.4; in experiment [3], -0.0393; in experiment [4] it was 2.29; in [5], 0.795; in experiment [6] it was 0.0364; in [7], -0.304. Further, the composite z-score is 0.113 in [8]; 0.789 in experiment [9]; 1.01 in experiment [10]; 0.772 in the experiment with Albumin (Bos taurus); 0.319 in experiment [12]; -0.136 in experiment [13]. In addition, the composite z-score was 0.76 in experiment [14]; 2.06 in experiment [15]; 0.665 in experiment [16]; 1.31 in the experiment on Sam68 (KHDRBS1); -0.127 in experiment [17]; 1.13 in experiment [18]. This compound also displayed a z-score in experiment [2] of -0.531. For the same compound, the composite Z-score in [11] is 0.302 (inactive).

Consider `CCCNC(=O)[C@@]1(Sc2ccc(C)cc2)CC(=O)N(Cc2ccccc2)[C@@H]1c1ccc(CO)cc1I`, for which the composite z-score is 1.17 in experiment [1]; -0.045 in experiment [3]; -0.296 in experiment [4]; 0.143 in experiment [5]; -0.0758 in experiment [6]; -0.1 in experiment [7]. The composite z-score in [8] is 0.225; in [9] it was 0.285; in [10] it was 1.19; in the experiment with Albumin (Bos taurus), -0.793; in [12] it was 0.147; in [13], -0.115. Besides, the composite z-score in experiment [14] stood at 0.405; in experiment [15], 0.644; in experiment [16], 1.01; with Sam68 (KHDRBS1), 0.827; in experiment [17], 0.678; in experiment [18], 0.082. Moreover, the z-score in [2] is -2.64. For the same compound, the composite Z-score in experiment [11] is -0.163 (inactive).

For `C[N+](C)(C)CCCC[C@@H]1NC(=O)[C@@H]2C[C@H](C(=O)NCCCCCNC(=O)CS)[C@H](c3cccc(OCCO)c3)N2C1=O`, the composite z-score is 0.911 in experiment [1]; 0.0926 in [3]; -0.0534 in experiment [4]; 0.581 in experiment [5]; -0.0478 in experiment [6]; 0.151 in [7]. Moreover, the composite z-score was 0.0197 in [8]; -0.034 in experiment [9]; 0.568 in experiment [10]; 0.666 in the experiment with Albumin (Bos taurus); 0.0287 in [12]; -0.0662 in experiment [13]. The composite z-score in [14] was 0.399; in experiment [15], 0.46; in [16], -0.343; with Sam68 (KHDRBS1), 0.765; in [17] it was 0.361; in experiment [18], 0.88. This compound registered a z-score in experiment [2] of -0.193. In addition, the composite Z-score in experiment [11] is 0.0831 (inactive).

For the compound `C=CCC(OC(C)=O)[C@@H]1[C@@H](N(Cc2ccc(-c3ccccc3)cc2)C(=O)Cc2ccc(OC)cc2)c2cc(OCCCO)ccc2N1C(=O)c1ccc(-c2ccccc2)cc1` (stereo not given in full), the composite z-score in experiment [1] is -0.354; in experiment [3] it was 0.265; in [4] it was 0.36; in experiment [5], 0.807; in experiment [6] it was -0.0718; in experiment [7], -0.229. Moreover, the composite z-score in experiment [8] is -0.174; in experiment [9], 0.609; in experiment [10] it was 0.544; with Albumin (Bos taurus) it was -0.146; in experiment [12], 0.268; in [13], 0.0224. For the same compound, the composite z-score was 0.204 in experiment [14]; -0.0315 in experiment [15]; 0.394 in experiment [16]; -0.323 with Sam68 (KHDRBS1); 0.268 in [17]; -0.781 in [18]. Also, the z-score in experiment [2] amounted to 0.257. Also, the composite Z-score in experiment [11] is -0.427 (inactive).
